Reference: PubChem BioAssay (NCI)
About 79,000 compounds went through this panel and 15% of them were active in at least one assay; those are over-represented in the sample as a whole. The source made the active and inactive calls. Rule as the data show it: active = growth inhibition above about 70%; inactive = the rest.

What was measured:
[1] = NCI Yeast Anticancer Drug Screen. Data for the wt1 strain (AID 149);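 also: 0% = growth of vehicle-treated wt1 cultures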; conditions: S. cerevisiae wt1 strain (SPY 50644) growth inhibition, stronger effect = higher value
Procedure, shortened: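 The wt1 strain was treated with compounds, and growth was compared with vehicle-treated cultures to give inhibition.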

[2] = NCI Yeast Anticancer Drug Screen. Data for the rad50EPP+ strain (AID 151);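 also: 0% = growth of vehicle-treated control cultures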; conditions: S. cerevisiae rad50 mutant strain, stronger effect = higher value
Procedure, shortened: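 In this screen, rad50EPP+ yeast were exposed to compounds. Growth inhibition was scored against vehicle-treated controls.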

[3] = NCI Yeast Anticancer Drug Screen. Data for the mgt1 strain (AID 153); conditions: S. cerevisiae mgt1 mutant growth inhibition, stronger effect = higher value
Procedure, shortened: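 mgt1 strain exposed; growth vs vehicle control recorded as inhibition.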

[4] = NCI Yeast Anticancer Drug Screen. Data for the rad50 strain (AID 155);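 also: 0% = growth of vehicle-only cultures of the same strain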; conditions: S. cerevisiae rad50 strain growth inhibition, stronger effect = higher value
Procedure, shortened: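 Cells are treated with compound, grown, and their growth is then scored against vehicle-only cultures of the same repair-deficient yeast strain.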

[5] = NCI Yeast Anticancer Drug Screen. Data for the mec2-1 strain (AID 157); conditions: S. cerevisiae mec2-1 strain, stronger effect = higher value
Procedure, shortened: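 Vehicle-treated cultures served as reference for growth inhibition of compound-exposed mec2-1 yeast.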

[6] = NCI Yeast Anticancer Drug Screen. Data for the rad14 strain (AID 159);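 also: 0% = growth of vehicle-treated control cultures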; conditions: S. cerevisiae rad14 strain growth inhibition, stronger effect = higher value
Procedure, shortened: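 Readout: yeast growth inhibition, referenced to vehicle-only cultures. Strain bears a defined alteration in DNA damage repair.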

[7] = NCI Yeast Anticancer Drug Screen. Data for the sgs1 mgt1 strain (AID 161);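 also: 0% = growth of cultures given vehicle only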; conditions: S. cerevisiae sgs1 mgt1 strain, stronger effect = higher value
Procedure, shortened: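 Test agents were incubated with a DNA-repair-mutant yeast strain. Growth was then read and compared against vehicle-treated controls.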

[8] = NCI Yeast Anticancer Drug Screen. Data for the CLN2oe strain (AID 163);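 also: 0% = growth of vehicle-only control cultures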; conditions: S. cerevisiae CLN2oe strain, stronger effect = higher value
Procedure, shortened: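 Inhibition relative to vehicle-treated yeast is reported. Cells: strain with genetic alteration in cell-cycle control, grown with compound.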

[9] = NCI Yeast Anticancer Drug Screen. Data for the cln2 rad14 strain (AID 165);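 also: 0% = growth equal to vehicle treated cultures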; conditions: S. cerevisiae cln2 rad14 strain, stronger effect = higher value
Procedure, shortened: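 Each compound was tested on cln2 rad14 yeast. Inhibition of growth was calculated against vehicle-exposed controls.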

[10] = NCI Yeast Anticancer Drug Screen. Data for the bub3 strain (AID 167); conditions: S. cerevisiae bub3 mutant strain, stronger effect = higher value
Procedure, shortened: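 Part of a panel of yeast mutants defective in DNA damage repair or cell cycle regulation. Each strain is grown with compound, and inhibition is calculated relative to solvent-treated cultures.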

[11] = NCI Yeast Anticancer Drug Screen. Data for the wt2 strain (AID 169);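 also: 0% = growth of vehicle-treated yeast cultures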; conditions: S. cerevisiae wt2 strain growth inhibition, stronger effect = higher value
Procedure, shortened: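 Inhibition of yeast growth was determined after compound treatment, normalised to controls receiving only vehicle.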

[12] = NCI Yeast Anticancer Drug Screen. Data for the sgs1 strain (AID 173);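 also: 0% = growth of vehicle-only control cultures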; conditions: S. cerevisiae sgs1 mutant, stronger effect = higher value
Procedure, shortened: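 Screen format: yeast with repair or checkpoint alterations, compound exposure, growth read relative to vehicle.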

[13] = NCI Yeast Anticancer Drug Screen. Data for the mlh1 rad18 strain (AID 175); conditions: S. cerevisiae mlh1 rad18 strain growth inhibition, stronger effect = higher value
Procedure, shortened: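 Vehicle-treated cultures served as the reference for growth inhibition in a yeast strain carrying DNA damage repair alterations exposed to each compound.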

[14] = NCI Yeast Anticancer Drug Screen. Data for the mlh1 strain (AID 171);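 also: 0% = growth of vehicle-treated control cultures of the same strain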; conditions: S. cerevisiae mlh1 strain growth inhibition, stronger effect = higher value
Procedure, shortened: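 Vehicle-normalised growth inhibition of a repair- or checkpoint-altered yeast strain following compound treatment.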

[15] = NCI Yeast Anticancer Drug Screen. Data for the rad18 strain (AID 177); conditions: S. cerevisiae rad18 mutant growth inhibition, stronger effect = higher value
Procedure, shortened: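 Test articles were incubated with altered yeast defective in DNA damage repair. Results are given as inhibition of growth versus vehicle.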

[16] = at 5.0 µM (retest, dose inferred, filed as 0.5)
[17] = at 50.0 µM (retest, dose inferred, filed as 5.0)

Measured: growth inhibition

O=C(CCCN1CCC2(CC1)OC(=O)N(c1ccccc1)C2=O)c1ccccc1
inactive: [1]; at 1.2 µM 43% | [1]; at 3.7 µM 45% | [1]; at 11.0 µM 53% | [1]; at 33.0 µM 52% | [1]; at 100.0 µM 63% | [2]; at 1.2 µM 44% | [2]; at 3.7 µM 29% | [2]; at 11.0 µM 33% | [2]; at 33.0 µM 26% | [2]; at 100.0 µM 26% | [3]; at 1.2 µM 29% | [3]; at 3.7 µM 44% | [3]; at 11.0 µM 56% | [3]; at 33.0 µM 65% | [4]; at 1.2 µM 31% | [4]; at 3.7 µM 50% | [4]; [16] 31% | [4]; at 11.0 µM 60% | [4]; at 33.0 µM 65% | [4]; [17] 64% | [4]; at 100.0 µM 67% | [5]; at 1.2 µM 44% | [5]; at 3.7 µM 45% | [5]; [16] 37% | [5]; at 11.0 µM 60% | [5]; at 33.0 µM 61% | [5]; [17] 60% | [5]; at 50.0 µM 47.2% | [5]; at 100.0 µM 59% | [6]; at 1.2 µM 53% | [6]; at 3.7 µM 63% | [7]; [16] 48% | [7]; [17] 69% | [8]; at 1.2 µM 45% | [8]; at 3.7 µM 63% | [9]; [16] 64% | [9]; at 50.0 µM 65% | [10]; at 1.2 µM 20% | [10]; at 3.7 µM 29% | [10]; [16] 53% | [10]; at 11.0 µM 35% | [10]; at 33.0 µM 38% | [10]; [17] 67% | [10]; at 100.0 µM 50% | [11]; at 1.2 µM 7% | [11]; at 3.7 µM 24% | [11]; at 11.0 µM 32% | [11]; at 33.0 µM 38% | [11]; at 100.0 µM 40% | [12]; at 1.2 µM 53% | [12]; at 3.7 µM 67% | [13]; [16] 23%
active: [3]; at 100.0 µM 74% | [4]; at 50.0 µM 83.9% | [6]; at 11.0 µM 74% | [6]; at 33.0 µM 79% | [6]; at 100.0 µM 90% | [7]; at 50.0 µM 85.9% | [8]; at 11.0 µM 72% | [8]; at 33.0 µM 71% | [8]; at 100.0 µM 76% | [9]; [17] 85% | [10]; at 50.0 µM 79.4% | [12]; at 11.0 µM 71% | [12]; at 33.0 µM 72% | [12]; at 100.0 µM 75% | [13]; [17] 78% | [13]; at 50.0 µM 72.9%

CC1=Cc2ccc(C)cc2C(=O)C1=O
active: [1]; at 33.0 µM 99% | [1]; at 100.0 µM 99% | [2]; at 11.0 µM 71% | [2]; at 33.0 µM 95% | [2]; at 100.0 µM 99% | [3]; at 33.0 µM 100% | [3]; at 100.0 µM 99% | [4]; at 33.0 µM 99% | [4]; [17] 99% | [4]; at 50.0 µM 99.1% | [4]; at 100.0 µM 98% | [5]; at 33.0 µM 100% | [5]; [17] 99% | [5]; at 50.0 µM 99.4% | [5]; at 100.0 µM 99% | [6]; at 11.0 µM 79% | [6]; at 33.0 µM 99% | [6]; at 100.0 µM 99% | [7]; [17] 99% | [7]; at 50.0 µM 99.3% | [8]; at 100.0 µM 94% | [9]; [17] 99% | [9]; at 50.0 µM 98.2% | [10]; [17] 99% | [10]; at 50.0 µM 99.3% | [10]; at 100.0 µM 99% | [11]; at 100.0 µM 98% | [14]; at 11.0 µM 71% | [14]; at 33.0 µM 99% | [14]; at 100.0 µM 99% | [13]; [17] 99% | [13]; at 50.0 µM 99.2% | [15]; at 33.0 µM 99% | [15]; at 100.0 µM 98%
inactive: [1]; at 1.2 µM -10% | [1]; at 3.7 µM 8% | [1]; at 11.0 µM 41% | [2]; at 1.2 µM 34% | [2]; at 3.7 µM 54% | [3]; at 1.2 µM 27% | [3]; at 3.7 µM 42% | [3]; at 11.0 µM 60% | [4]; at 1.2 µM 3% | [4]; at 3.7 µM 6% | [4]; [16] 31% | [4]; at 11.0 µM 53% | [5]; at 1.2 µM 2% | [5]; at 3.7 µM 21% | [5]; [16] -7% | [5]; at 11.0 µM 42% | [6]; at 1.2 µM 18% | [6]; at 3.7 µM 31% | [7]; [16] 43% | [8]; at 1.2 µM 2% | [8]; at 3.7 µM 2% | [8]; at 11.0 µM 9% | [8]; at 33.0 µM 18% | [9]; [16] 0% | [10]; at 1.2 µM 0% | [10]; at 3.7 µM -3% | [10]; [16] 36% | [10]; at 11.0 µM 2% | [10]; at 33.0 µM 44% | [11]; at 1.2 µM -7% | [11]; at 3.7 µM -6% | [11]; at 11.0 µM 4% | [11]; at 33.0 µM -1% | [14]; at 1.2 µM 12% | [14]; at 3.7 µM 11% | [13]; [16] 66% | [15]; at 1.2 µM 25% | [15]; at 3.7 µM 28% | [15]; at 11.0 µM 66%

O=C(Cc1ccccc1F)NC1=C(Cl)C(=O)c2ccccc2C1=O
active: [10]; [17] 70% | [10]; at 100.0 µM 73%
inactive: [1]; at 1.2 µM 1% | [1]; at 3.7 µM 0% | [1]; at 11.0 µM 0% | [1]; at 33.0 µM 9% | [1]; at 100.0 µM 17% | [2]; at 1.2 µM 40% | [2]; at 3.7 µM 43% | [2]; at 11.0 µM 51% | [2]; at 33.0 µM 48% | [2]; at 100.0 µM 59% | [3]; at 1.2 µM -2% | [3]; at 3.7 µM 11% | [3]; at 11.0 µM 8% | [3]; at 33.0 µM 3% | [3]; at 100.0 µM 14% | [4]; at 1.2 µM 20% | [4]; at 3.7 µM 26% | [4]; [16] 14% | [4]; at 11.0 µM 13% | [4]; at 33.0 µM 22% | [4]; [17] 4% | [4]; at 50.0 µM 30.8% | [4]; at 100.0 µM 37% | [5]; at 1.2 µM 41% | [5]; at 3.7 µM 45% | [5]; [16] -16% | [5]; at 11.0 µM 46% | [5]; at 33.0 µM 55% | [5]; [17] 50% | [5]; at 50.0 µM -14.2% | [5]; at 100.0 µM 69% | [6]; at 1.2 µM -26% | [6]; at 3.7 µM -12% | [6]; at 11.0 µM -8% | [6]; at 33.0 µM 19% | [6]; at 100.0 µM 38% | [7]; [16] 1% | [7]; [17] 54% | [7]; at 50.0 µM 11.4% | [8]; at 1.2 µM 1% | [8]; at 3.7 µM 18% | [8]; at 11.0 µM 19% | [8]; at 33.0 µM -1% | [8]; at 100.0 µM 27% | [9]; [16] 33% | [9]; [17] 45% | [9]; at 50.0 µM 24.3% | [10]; at 1.2 µM 14% | [10]; at 3.7 µM 17% | [10]; [16] -6% | [10]; at 11.0 µM 27% | [10]; at 33.0 µM 47% | [10]; at 50.0 µM 54% | [12]; at 1.2 µM 39% | [12]; at 3.7 µM 35% | [12]; at 11.0 µM 41% | [12]; at 33.0 µM 59% | [12]; at 100.0 µM 58% | [13]; [16] 20% | [13]; [17] 28% | [13]; at 50.0 µM -1.75% | [15]; at 1.2 µM 29% | [15]; at 3.7 µM 6% | [15]; at 11.0 µM 25% | [15]; at 33.0 µM 34% | [15]; at 100.0 µM 40%
